Screen size: about 290,000 compounds; about 11,000 (3.8%) were called active.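 How the source made its calls: active means mean replicate inhibition above about 79%, with every replicate also reaching it (limit read from the data); inconclusive means only one of the two criteria met; inactive means mean below limit and not every replicate reaching it.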 Only a selection was taken, and actives are over-represented in it overall.
Biological target: FAD-linked sulfhydryl oxidase ALR (Homo sapiens) (UniProt P55789)
Sequence (P55789 whole entry, looked up): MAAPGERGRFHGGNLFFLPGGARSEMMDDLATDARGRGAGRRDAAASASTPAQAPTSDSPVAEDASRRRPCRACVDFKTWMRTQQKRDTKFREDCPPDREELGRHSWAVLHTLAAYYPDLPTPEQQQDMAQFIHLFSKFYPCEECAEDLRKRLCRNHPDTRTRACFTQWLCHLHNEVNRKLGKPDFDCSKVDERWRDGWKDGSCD
Experiment: inhibitors of human ALR sulfhydryl oxidase, primary screen, biochemical, H2O2 detection, HRP-luminol luminescence, single point (AID 485317)
Settings: purified ALR, DTT oxidation, stronger effect = higher value, concentration not given here

inhibition, active:
Oc1ccc(-c2onc3ccc(Cl)cc23)cc1 81%
Cc1nc(-c2ccc([N+](=O)[O-])cc2)c(-c2ccccc2)o1 97.6%
O=C(NCC(c1ccco1)N1CCc2ccccc21)c1cccc(F)c1 (stereo not given) 95.5%
O=C(CSCc1ccc([N+](=O)[O-])cc1)Nc1cccc(C(=O)Nc2ccccc2C(=O)O)c1 99%
COC(=O)c1[nH]c2ccc(Br)cc2c1NC(=O)Oc1ccccc1 97.3%
CC(Sc1cccc[n+]1[O-])C(=O)Nc1cccc(S(=O)(=O)N2CCOCC2)c1 (stereo not given) 96.9%
COCCNC(=S)N(CCc1c(C)[nH]c2ccc(C)cc12)Cc1cccnc1 90.7%
CN(CC(=O)NC1CCCCC1)S(=O)(=O)c1cccc2cccnc12 89.5%
CN(C)c1ccc(-n2cccc2/C=N/n2cnnc2)cc1 98.6%
COc1ccc(/C=N/NC(=O)c2ccncc2)cc1CN1CCCc2ccccc21 93.5%
C=CCOc1cccc(C2C(C(=O)c3ccc(C)o3)=C(O)C(=O)N2c2nnc(C)s2)c1 (stereo not given) 92.9%
CN(C)N=Nc1ccc2nc[nH]c2c1 92.1%
COC(=O)/C=C/C(=O)NCc1ccco1 79.8%
CC(C)(C)C1C/C(=C/c2ccco2)C(=O)/C(=C/c2ccco2)C1 (stereo not given) 96.3%
Cc1ccc(S(=O)(=O)Nc2nc(C)cc(N/N=C/c3ccc(O)cc3)n2)cc1 98.5%
Cn1c(SCC(=O)N/N=C/c2ccc(O)c(O)c2)nc2ccccc21 98.9%
O=C1NN(c2ccccc2)C(=O)/C1=C/c1ccc(-c2cccc(C(=O)O)c2)o1 98.7%
Cc1cc(C(=O)CC#N)c(C)n1CC(F)(F)F 94.8%
O=C(Nc1sc2c(c1C(=O)O)CCC2)c1ccccc1F 98.3%

inhibition, inactive:
Cc1c(C(=O)Nc2ccccn2)oc2ccc(Br)cc12 1.89%
C=CCn1c(SCC(=O)NCCCO)nc2sc3c(c2c1=O)CCC3 -4.11%
CCOc1ccc(NC(=O)CN(C)C(=O)c2c(C)noc2C)cc1OCC -5.01%
Cc1ccc(N=C2SCCCN2C(=O)c2cccc(N3C(=O)CCC3=O)c2)cc1Cl -9.4%
O=C(Oc1ccc(-c2nnco2)cc1)c1ccc(F)c(S(=O)(=O)N2CCOCC2)c1 -0.68%
CC1(C)O[C@@H]2[C@H](O1)[C@@H](CO)O[C@H]2n1c(N2CCCCC2)nc2c(N)ncnc21 1.47%
CCn1c(SCC(=O)Nc2nccs2)nnc1-c1ccncc1 -12.3%
N#Cc1ccsc1NC(=O)CN1CCCCC1 3.1%
Cc1ccc(S(=O)(=O)NCC(=O)NNC(=O)c2ccc(Br)cc2)cc1C -2.29%
Cc1cc(C(=O)OCC(=O)N2C(C)CCCC2C)c2ccccc2n1 (stereo not given) -5.22%
COc1ccc(NC(=O)CSCc2ccc([N+](=O)[O-])cc2)cc1OC -0.226%
COc1ccccc1N1CCC(N2CCN(CC(C)(C)C)C(CCO)C2)CC1 (stereo not given) 21.8%
CCOc1ccc(/C=N/Nc2nncc(-c3ccccc3)n2)cc1OC -1.74%
c1ccc(Nc2nc(N3CCOCC3)c3ccccc3n2)cc1 48.8%
COc1cc(Cl)c(C)cc1NC(=O)CSc1nnc(-c2ccco2)n1CC(C)C 2.64%
O=C(c1ccc(Cl)s1)N(Cc1nnc(-c2ccccc2Cl)o1)C1CC1 -3.36%
COC(=O)c1ccc(COC(=O)CNC(=O)c2cccc(OC)c2)o1 0.754%
Cc1nnsc1C(=O)Nc1cccc(Cl)c1C -1.48%
Cc1nn(C)c(C)c1NS(=O)(=O)c1ccc(OC(F)(F)F)cc1 -3.04%
CCc1ccc(S(=O)(=O)NCC(O)COc2ccc(OC)cc2)cc1 (stereo not given) -11.7%
Cc1ccnc(N2CCCC(C(=O)NC3CC3)C2)n1 (stereo not given) 1.74%
CCOc1ccc(C(=O)CCC(=O)NC2=NCCS2)cc1 2.64%
O=C(CSc1n[nH]c(-c2cccnc2)n1)Nc1ccc(Cl)cc1 5.84%
COc1ccccc1NC(=O)C(C)OC(=O)c1ccc(-n2cnnn2)cc1 (stereo not given) 7.2%
CCCCn1c(N)c(N(CCOC)C(=O)c2cccc(OCc3ccccc3)c2)c(=O)[nH]c1=O -0.129%
COc1ccccc1NC(=O)CSc1nnc(Cn2nnc(-c3ccccc3)n2)n1-c1ccccc1 -1.41%
CCc1nnc(NC(=O)CSc2nnc(Cc3ccccc3)n2-c2ccc(OC)cc2)s1 -14.6%
CC(=O)c1c(C)[nH]c(C(=O)COC(=O)c2cccs2)c1C -7.6%
CCOc1ccc(C(=O)NCC(=O)N2CCCCCCC2)cc1OCC -5.97%
Cc1nn(C)cc1C(=O)NNC(=S)Nc1ccc(Cl)cc1 49.6%
Cc1ccc(/C=N/NC(=O)CSc2ccccn2)o1 3.05%
CN(C)CCn1c2c(c(SCC(=O)Nc3ccccc3C(F)(F)F)nc1=O)CCCC2 0.246%
CCCCn1c(N)c(N(CCOC)C(=O)CSCC(=O)Nc2cccc(C)c2)c(=O)[nH]c1=O 6.91%
Cc1cc(C)c(-c2csc(NC(=O)CCCc3nc4ccccc4c(=O)[nH]3)n2)c(C)c1 -7.67%
COc1ccc(CC(=O)OC(C)C(=O)Nc2ccc(S(N)(=O)=O)cc2)cc1 (stereo not given) -3.25%
Cc1ccc(OCC(=O)NC(C)c2ccccc2)cc1C (stereo not given) -10.2%
Cc1cc(O)c(Sc2ccccc2)c(=O)o1 -17.8%
CN(C(=O)COC(=O)c1ccc(Br)o1)c1c(N)n(Cc2ccccc2)c(=O)[nH]c1=O -5.35%
Cc1noc(C)c1C(=O)OC(C)C(=O)Nc1ccc2c(c1)OCO2 (stereo not given) -0.736%
CC1(C)CC(=O)C(CC(=O)N2CCC(Cc3ccccc3)CC2)C(=O)C1 2.75%
Cc1cc(NC(=O)CSc2nc(C(C)C)nc3sc4c(c23)CCC(C)C4)no1 (stereo not given) -10.2%
O=C(CN1CCOCC1)Nc1cc(Cl)ccc1Cl -11.6%
Cc1c(C(=O)OCC(=O)N2CCCC2=O)oc2ccccc12 -37.2%
O=S(=O)(c1cccc(-c2cn3ccccc3n2)c1)N1CCCC1 0.842%
COC(=O)C1=C(C)N(Cc2ccccc2)C(=NCCCOC(C)C)N[C@H]1c1ccccc1 -6.98%
O=C(Nc1cccc(NC(=O)N2CCN(c3ccccc3)CC2)c1)N1CCN(c2ccccc2)CC1 -1.81%
CCc1ccccc1OCC(=O)Nc1ccc(C)c(S(=O)(=O)N2CCCCCC2)c1 -0.917%
Cc1nnc(SCC(=O)N2CCN(c3ccccc3)CC2)n1-c1ccccc1 46.1%
Cc1cccc(NC(=O)COC(=O)CCc2ccccc2)c1C -8.62%
O=C(OCc1cc(=O)n2ccsc2n1)C1(c2ccc(Cl)cc2)CC1 -1.54%
O=C(/C=C(O)/C=C/c1ccc(O)cc1)/C=C/c1ccc(O)cc1 -0.191%
CCOc1cc(/C=C/C(=O)OCC(=O)NCCN2C(=O)CSC2=O)ccc1OCC(C)C 2.31%
O=C(COC(=O)c1cccnc1Cl)Nc1ccc(S(=O)(=O)N2CCOCC2)cc1 -2.58%
O=C1CCC/C=C/C[C@@H](CC(=O)N(CCO)Cc2ccccc2)C(=O)NC[C@H](c2ccccc2)O1 0.972%
CN(C(=O)CSc1nnc(-c2ccc3c(c2)OCO3)o1)C1CCS(=O)(=O)C1 (stereo not given) -1.02%
Cc1nn(Cc2ccccc2)c(C)c1CNC(=O)c1ccc(F)c(S(=O)(=O)N2CCOCC2)c1 -0.911%
C/C(N)=C(/C#N)C(=O)COC(=O)CNS(=O)(=O)c1ccc(C)cc1 -12.8%
COC(=O)c1cccc(NC(=O)c2cccc(N3C(=O)CCC3=O)c2)c1 -1.61%
Cc1nn(C)cc1C(=O)c1ccccc1 -7.74%
Cc1ccc(C)c(NC(=O)COC(=O)c2nn(C)c(=O)c3ccccc23)c1 -9.61%
O=C1CN(C(=O)COc2c(Cl)cccc2Cl)c2ccccc2N1 -8.36%
COc1ccc(-c2c(C#Cc3ccsc3)c3cc(-c4ccc(CN5CCOCC5)cc4)ccc3n2C)cc1 -4.78%
Cc1cc(C)c(S(=O)(=O)N2CCC(C(=O)OCc3c(C)noc3C)CC2)c(C)c1 -4.27%
Cc1noc(C)c1NC(=O)Nc1cccc2c1O[C@H](CN(C)C(=O)Nc1ccccc1)[C@@H](C)CN([C@H](C)CO)C2=O 1.38%
O=C(O)c1ccccc1C(=O)Nc1ccccc1[N+](=O)[O-] -2.15%
Cc1nc(SCc2ccc(F)cc2)c([N+](=O)[O-])[nH]1 1.42%
COc1cc(C(=O)NCC(c2ccco2)N2CCCC2)ccc1OCc1ccccc1 (stereo not given) -2.39%
CC1CC(C)(C)NC(=S)N1CCC(=O)N1CCN(Cc2ccccc2)CC1 (stereo not given) -28.3%
Cc1cc(C(=O)OCC(=O)Nc2nccs2)c2ccccc2n1 -1.42%
Cc1ccc(NC(=O)CSc2nnc(COc3ccccc3C)o2)cc1 -0.274%
Cc1ccc(N2C(=O)C(Cc3ccccc3)NC2=S)cc1 (stereo not given) 25.5%
